Experimental findings from PubChem BioAssay (Tox21) are described below.

Assay [1] can be described thus: qHTS assay to identify small molecule agonists of the peroxisome proliferator-activated receptor delta (PPARd) signaling pathway - cell viability counter screen (AID 743211; active means well fitted curve in the direction sought with a large enough effect in the repeat runs; an effect the other way counts as inactive or inconclusive; further: nearly all actives have a fitted effect of over 55% in size). The procedure, abridged:
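PPARd-bla HEK293H cells (3000/well) were pre-incubated 5 h at 37 C, then exposed to compound for 17 h at 37 C. After 2 h with LiveBLAzer substrate, CellTiter-Glo was added to the same wells; luminescence read after 30 min at room temperature.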
On the technique in general: qHTS replaces the single test concentration by a dilution series.

Assay [2] addresses Peroxisome proliferator-activated receptor delta (Homo sapiens) (UniProt Q03181). The experiment in a line: qHTS assay to identify small molecule agonists of the peroxisome proliferator-activated receptor delta (PPARd) signaling pathway (AID 743212). The method in brief: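 HEK293H UAS-bla reporter cells, human PPARd system; compounds delivered in DMSO after 5 h plating, then at 37 C. Beta-lactamase FRET read, 2 h RT substrate step.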

Assay [3] in a line: qHTS assay to identify small molecule antagonists of the peroxisome proliferator-activated receptor delta (PPARd) signaling pathway - cell viability counter screen (AID 743213; active means well fitted curve in the direction sought with a large enough effect in the repeat runs; an effect the other way counts as inactive or inconclusive; further: nearly all actives have a fitted effect of over 50% in size). The method in brief:
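Cytotoxicity counter screen: CellTiter-Glo luminescence read 30 min after addition, in the same wells as the reporter assay. There, PPARd UAS-bla HEK293H cells (3000/well) were treated 17 h at 37 C with compound and 300 nM L165041.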

Assay [4] concerns the target Bile acid receptor (Homo sapiens) (UniProt Q96RI1). The experiment in a line: qHTS assay to identify small molecule antagonists of the farnesoid-X-receptor (FXR) signaling pathway (AID 743217; active means well fitted inhibition curve with a large enough effect in the signal ratio in the repeat runs, not every such curve was filed as active; the % refers to the signal ratio). The procedure, abridged: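 Beta-lactamase reporter under UAS control in HEK 293T cells; compound exposure 16 h at 37 °C in the presence of chenodeoxycholic acid (50 uM final); signal from B/G FRET substrate after 2 h at room temperature.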

Assay [5] can be described thus: qHTS assay to identify small molecule agonists of the farnesoid-X-receptor (FXR) signaling pathway - cell viability counter screen (AID 743218; active means well fitted curve in the direction sought with a large enough effect in the repeat runs; an effect the other way counts as inactive or inconclusive; further: nearly all actives have a fitted effect of over 45% in size). The method in brief: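 In GeneBLAzer FXR-UAS-bla HEK 293T cells, compounds act for 16 h at 37 C. Cell viability is then scored in the reporter wells by CellTiter-Glo, 30 min at RT, luminescence.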
Assay [6] has as its target Bile acid receptor (Homo sapiens) (UniProt Q96RI1). The experiment in a line: qHTS assay to identify small molecule agonists of the farnesoid-X-receptor (FXR) signaling pathway (AID 743220; active means well fitted activation curve with a large enough effect in the signal ratio in the repeat runs, not every such curve was filed as active; the % refers to the signal ratio). The method in brief: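 Beta-lactamase reporter under UAS control in GeneBLAzer FXR HEK 293T cells (5000/well) measured with LiveBLAzer FRET substrate after 2 h at room temperature. Compound exposure lasted 16 h at 37C.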

Assay [7] in a line: qHTS assay to identify small molecule antagonists of the farnesoid-X-receptor (FXR) signaling pathway - cell viability counter screen (AID 743221; active means well fitted cell-killing curve with a large enough effect in the repeat runs, not every such curve was filed as active; further: nearly all actives have a fitted effect of over 50% in size). The method in brief:
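GeneBLAzer FXR-UAS-bla HEK 293T cells, compound plus chenodeoxycholic acid (50 uM final), 16 h at 37 C. CellTiter-Glo added to the same wells after the beta-lactamase read; luminescence read after 30 min at room temperature as viability.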

Assay [8] addresses Vitamin D3 receptor (Homo sapiens) (UniProt P11473). The experiment in a line: qHTS assay to identify small molecule agonists of the vitamin D receptor (VDR) signaling pathway (AID 743222). The procedure, abridged:
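Agonist activity measured in VDR-bla reporter cells. Exposure 16 h, 37C, 5% CO2; detection by B/G FRET substrate, 2 h RT.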

Assay [9] is described as follows: qHTS assay to identify small molecule agonists of the vitamin D receptor (VDR) signaling pathway - cell viability counter screen (AID 743224; active means well fitted curve in the direction sought with a large enough effect in the repeat runs; an effect the other way counts as inactive or inconclusive; further: series mostly up to about 63 µM; nearly all actives have a fitted effect of over 50% in size). The procedure, abridged:
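VDR-bla cell line, quantitative HTS format; 16 h compound incubation (37C, 5% CO2); ATP-based CellTiter-Glo luminescence measured in the reporter assay wells.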

Assay [10] in a line: qHTS assay to identify small molecule antagonists of the vitamin D receptor (VDR) signaling pathway - cell viability counter screen (AID 743225; active means well fitted curve in the direction sought with a large enough effect in the repeat runs; an effect the other way counts as inactive or inconclusive; further: nearly all actives have a fitted effect of over 50% in size). The procedure, abridged: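 VDR-UAS-bla HEK 293T cells were plated and incubated 4 h at 37C, then dosed with compound plus 3 nM (final) 1-alpha,25-dihydroxyvitamin D3 for 16 h. After the 2 h beta-lactamase read, viability in the same wells was read as CellTiter-Glo luminescence after 30 min at room temperature.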

Assay [11] is described as follows: qHTS assay to identify small molecule agonists of the NFkB signaling pathway - cell viability counter screen (AID 1159515). Further: series mostly up to about 61 µM; nearly all actives have a fitted effect of over 55% in size. The procedure, abridged:
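Viability in NFkB-bla ME-180 cells was measured by CellTiter-Glo luminescence, 30 min room temperature, in wells already treated 5 hr with compounds and read for reporter FRET.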

Assay [12] is described as follows: qHTS assay to identify small molecule agonists of the endoplasmic reticulum stress response signaling pathway (AID 1159516; active means well fitted activation curve with a large enough effect in the signal ratio in the repeat runs, not every such curve was filed as active; the % refers to the signal ratio). The procedure, abridged:
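ER stress element reporter (bla) in HeLa. 1,500 cells/well, overnight attachment; 5 hr compound; 2 hr RT substrate; dual-emission fluorescence.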

Assay [13] is described as follows: qHTS assay to identify small molecule agonists of the endoplasmic reticulum stress response signaling pathway - cell viability counter screen (AID 1159517). The procedure, abridged:
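Cells, HeLa ESRE-bla; density, 1,500/well; dosing, 5 hr at 37 C, 5% CO2; readout, CellTiter-Glo luminescence after 30 min RT.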

Assay [14] is described as follows: qHTS assay to identify small molecule antagonists of the retinoid-related orphan receptor gamma (ROR-gamma) signaling pathway - cell viability counter screen (AID 1159520; active means well fitted curve in the direction sought with a large enough effect in the repeat runs; an effect the other way counts as inactive or inconclusive; further: nearly all actives have a fitted effect of over 50% in size). The procedure, abridged:
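Cytotoxicity was read from cellular ATP (CellTiter-Glo luminescence) after 16 hr at 37 C with 1 uM doxycycline induction. The inducer was added 2 hr after compound transfer to Tet-on ROR gamma CHO cells.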

For assay [15], the target named is Nuclear receptor ROR-gamma (Homo sapiens) (UniProt P51449). Kind of assay: qHTS assay to identify small molecule antagonists of the retinoid-related orphan receptor gamma (ROR-gamma) signaling pathway (AID 1159521; active means well fitted curve in the direction sought with a large enough effect in the repeat runs; an effect the other way counts as inactive or inconclusive; further: nearly all actives have a fitted effect of over 50% in size; further: potency means the concentration at half of the fitted maximal effect). The procedure, abridged: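 Tet-on ROR-gamma CHO cells with ROR response element-luciferase reporter; compounds added 2 hr before 1 uM doxycycline induction, then 16 hr at 37 C. Antagonism scored as decreased ONE-Glo luminescence.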

Assay [16] can be described thus: qHTS assay to identify small molecule agonists of the AP-1 signaling pathway - cell viability counter screen (AID 1159525). Further: nearly all actives have a fitted effect of over 55% in size. Further: potency means the concentration at half of the fitted maximal effect. The method in brief: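 Luminescent ATP readout (Cell Titer Glo, 30 min RT), normalised to DMSO and tetra n-octyl ammonium bromide controls. Cells were ME-180 AP-1-bla in 0.5% dialyzed FBS Opti-MEM, with a 5 h, 37 °C compound exposure.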
Assay [17] is described as follows: qHTS assay to identify small molecule agonists of the AP-1 signaling pathway (AID 1159526).
The target in assay [18] is Retinoic acid receptor RXR-alpha (Homo sapiens) (UniProt P19793). Kind of assay: qHTS assay to identify small molecule agonists of the RXR signaling pathway (AID 1159527). Further: nearly all actives have a fitted effect of over 35% in size. The procedure, abridged:
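GeneBLAzer RXR-alpha-UAS-bla HEK 293T cells in 2% charcoal-stripped FBS medium were exposed to compounds for 16 hr at 37 C in agonist mode. Beta-lactamase reporter read as 460/530 nm FRET ratio after 2 hr substrate loading.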

Assay [19] has as its target Peroxisome proliferator-activated receptor delta (Homo sapiens) (UniProt Q03181). Kind of assay: qHTS assay to identify small molecule antagonists of the peroxisome proliferator-activated receptor delta (PPARd) signaling pathway (AID 743215; active means well fitted inhibition curve with a large enough effect in the signal ratio in the repeat runs, not every such curve was filed as active; the % refers to the signal ratio;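 further: cells stimulated with agonist L165041 at 300 nM final during compound exposure; series mostly up to about 62 µM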). The procedure, abridged:
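Antagonist-mode beta-lactamase reporter screen: HEK293H cells with UAS-bla under PPARd control, stimulated by 300 nM L165041 (final) alongside test compound for 17 h at 37 C, then FRET fluorescence after 2 h substrate incubation.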

The target of assay [20] is Vitamin D3 receptor (Homo sapiens) (UniProt P11473). Kind of assay: qHTS assay to identify small molecule antagonists of the vitamin D receptor (VDR) signaling pathway (AID 743223; active means well fitted inhibition curve with a large enough effect in the signal ratio in the repeat runs, not every such curve was filed as active; the % refers to the signal ratio). The method in brief:
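VDR-bla cells were treated with compound plus 3 nM final 1alpha,25-dihydroxyvitamin D3 for 16 h at 37C. Beta-lactamase reporter read by B/G FRET substrate fluorescence after 2 h at room temperature. qHTS format.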

Structures are written as SMILES. “And” between values parts separate entries of the source, which are not always exact repeats. Identical values can stand only once. Inconclusive results are not listed. A structure can be active in one record and inactive in another. The source made the active and inactive calls. Unless noted, the call rests on the fitted dose curve.

Chain of Vitamin D3 receptor (Homo sapiens) (P11473 whole entry, looked up): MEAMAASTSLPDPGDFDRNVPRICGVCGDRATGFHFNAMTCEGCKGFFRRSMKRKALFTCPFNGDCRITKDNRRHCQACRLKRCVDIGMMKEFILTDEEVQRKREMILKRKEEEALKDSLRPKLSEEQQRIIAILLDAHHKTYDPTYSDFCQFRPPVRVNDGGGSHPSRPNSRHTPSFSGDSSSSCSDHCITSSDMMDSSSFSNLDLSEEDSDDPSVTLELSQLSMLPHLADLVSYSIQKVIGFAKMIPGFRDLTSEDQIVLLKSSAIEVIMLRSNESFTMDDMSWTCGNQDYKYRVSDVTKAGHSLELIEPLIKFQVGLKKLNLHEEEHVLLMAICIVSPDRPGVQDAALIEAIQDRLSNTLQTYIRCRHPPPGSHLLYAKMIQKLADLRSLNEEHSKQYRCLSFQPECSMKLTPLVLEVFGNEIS
Chain of Retinoic acid receptor RXR-alpha (Homo sapiens) (P19793 whole entry, looked up): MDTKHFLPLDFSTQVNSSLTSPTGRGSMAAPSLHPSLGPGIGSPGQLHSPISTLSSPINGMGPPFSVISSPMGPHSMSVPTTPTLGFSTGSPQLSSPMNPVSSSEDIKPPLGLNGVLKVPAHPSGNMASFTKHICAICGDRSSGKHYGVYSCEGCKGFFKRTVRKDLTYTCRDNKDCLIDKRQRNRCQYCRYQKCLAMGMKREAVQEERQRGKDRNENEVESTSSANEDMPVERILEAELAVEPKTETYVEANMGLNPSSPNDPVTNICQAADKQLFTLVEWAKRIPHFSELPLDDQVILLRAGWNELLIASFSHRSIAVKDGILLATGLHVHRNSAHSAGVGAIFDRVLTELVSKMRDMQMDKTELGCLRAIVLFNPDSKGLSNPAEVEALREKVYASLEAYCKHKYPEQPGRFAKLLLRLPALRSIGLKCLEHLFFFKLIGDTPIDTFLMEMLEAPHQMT
Chain of Peroxisome proliferator-activated receptor delta (Homo sapiens) (Q03181 whole entry, looked up): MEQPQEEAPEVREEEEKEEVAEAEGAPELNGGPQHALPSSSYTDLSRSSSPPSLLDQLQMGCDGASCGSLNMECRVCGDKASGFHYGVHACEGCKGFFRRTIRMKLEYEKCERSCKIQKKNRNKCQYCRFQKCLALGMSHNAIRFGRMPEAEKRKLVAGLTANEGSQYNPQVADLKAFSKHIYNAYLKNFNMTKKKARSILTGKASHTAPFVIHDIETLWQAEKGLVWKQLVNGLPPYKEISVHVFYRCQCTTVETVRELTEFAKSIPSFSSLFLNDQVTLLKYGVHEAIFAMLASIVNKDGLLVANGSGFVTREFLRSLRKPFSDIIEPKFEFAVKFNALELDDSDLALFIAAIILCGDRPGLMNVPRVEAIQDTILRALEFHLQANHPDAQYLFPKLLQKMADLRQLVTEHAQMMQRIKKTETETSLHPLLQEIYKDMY
Chain of Bile acid receptor (Homo sapiens) (Q96RI1 whole entry, looked up): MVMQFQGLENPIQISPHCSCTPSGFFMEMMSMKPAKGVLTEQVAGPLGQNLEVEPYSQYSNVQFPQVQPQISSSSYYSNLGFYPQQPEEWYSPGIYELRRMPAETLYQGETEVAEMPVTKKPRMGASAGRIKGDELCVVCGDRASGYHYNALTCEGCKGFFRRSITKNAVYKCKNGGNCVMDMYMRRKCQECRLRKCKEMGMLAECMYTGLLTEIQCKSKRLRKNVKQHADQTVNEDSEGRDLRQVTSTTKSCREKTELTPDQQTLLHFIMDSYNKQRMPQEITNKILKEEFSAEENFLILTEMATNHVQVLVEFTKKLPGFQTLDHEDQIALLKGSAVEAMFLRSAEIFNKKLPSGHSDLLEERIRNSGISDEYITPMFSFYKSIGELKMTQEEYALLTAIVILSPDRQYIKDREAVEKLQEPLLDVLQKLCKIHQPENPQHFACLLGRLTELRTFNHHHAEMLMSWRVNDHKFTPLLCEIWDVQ

Regarding `CCCCOCC1CO1` (stereo not given), the Potency result in assay [1], in assay [2], in assay [3], in [4], in [5] and in [6] was “inactive” in each case. In addition, the Potency result in assay [7], in assay [9], in assay [10], in assay [11], in assay [12] and in assay [13] was “inactive” each time. The Potency entry in [14], in [15] and in assay [16] was “inactive” throughout. In addition, the compound was classed as inactive in assay [8] and in [17].
In the case of `CCCCCCCCCCCCCl`, the Potency result in assay [1], in assay [2], in assay [3], in [5], in assay [7] and in assay [9] was “inactive” each time. Also, the Potency result in assay [10], in [11], in [12], in [13], in assay [14] and in assay [15] was “inactive” in each case. Further, in assay [16], the Potency entry is “inactive”. Moreover, the compound was called inactive in [8] and in assay [17].
Consider `N#CCCCCC#N`, for which the Potency entry in assay [1], in assay [2], in [3], in [4], in assay [6] and in [7] was “inactive” in each case. Besides, the Potency result in assay [10], in [11], in assay [12], in [13], in assay [14] and in [15] was “inactive” in each case. For the same compound, in [16], the Potency result was “inactive”. Moreover, the result in [8] and in assay [17] was inactive.
`CN(C)c1nc(=O)n(C2CCCCC2)c(=O)n1C`: the Potency result in assay [1], in assay [2], in assay [3], in [4], in assay [6] and in [7] was “inactive” each time. Moreover, the Potency result in [9], in [10], in assay [11], in assay [12], in assay [13] and in [14] was “inactive” in each case. The Potency result in assay [15], in assay [16] and in assay [18] was “inactive” throughout. The call in [8] and in assay [17] was inactive.
As for `ClCC(Cl)CCl`, the Potency result in assay [2], in assay [3], in assay [5], in [7], in assay [9] and in assay [10] was “inactive” each time. The Potency entry in assay [11], in assay [12], in assay [13], in assay [14], in assay [15] and in assay [16] was “inactive” throughout. The Potency entry in assay [18] was “inactive”. The compound was classed as inactive in assay [8] and in assay [17].
On to `CC(C)(O)C#N`, for which the Potency result in [3], in assay [4], in assay [6], in assay [7], in assay [10] and in [11] was “inactive” in each case. The Potency result in assay [12], in [13], in assay [14], in assay [15], in assay [16] and in assay [18] was “inactive” throughout. Further, the result in assay [8] and in assay [17] was inactive.
Turning to `Nc1ccc([N+](=O)[O-])cc1N`, the Potency result in [1], in [2], in assay [3], in assay [19], in assay [5] and in assay [7] was “inactive” in each case. Further, the Potency entry in [20], in [10], in assay [11], in assay [12], in [13] and in [14] was “inactive” throughout. The compound was called inactive in assay [8] and in assay [17]. In addition, the Potency is 9.68 µM (active) and 30.6 µM (active) in [15]; 34.7 µM (active) and inactive in assay [16].
For `CNC(=O)CSP(=S)(OC)OC`, the Potency entry in assay [1], in assay [2], in [3], in assay [19], in assay [7] and in [20] was “inactive” throughout. The Potency result in assay [9], in [10], in assay [11], in [12], in assay [13] and in [14] was “inactive” each time. In addition, the Potency result in assay [15] and in assay [16] was “inactive” in each case. The call in assay [8] and in assay [17] was inactive.
